Test [1] in a line: ATG_GLI_CIS: Attagene CIS-FACTORIAL HepG2 Assay for human Zinc Finger Protein GLI1 (AID 2282945). The note with it: HepG2, Attagene cis-factorial reporter mRNA, GLI element; actives raise or lower the signal. In a few lines:
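Bidirectional curve fits relative to DMSO, using reporter mRNA levels from RT-PCR plus capillary electrophoresis. Cells were HepG2 transiently carrying cis-regulated reporter constructs, harvested 24 h after dosing.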

Test [2] deals with Bile acid receptor (Homo sapiens) (UniProt Q96RI1). Kind of test: ATG_IR1_CIS: Attagene CIS-FACTORIAL HepG2 Assay for human Nuclear Receptor Subfamily 1 Group H Member 4 (NR1H4), IR1 submotif (AID 2282946). The note with it: IR1 reporter transcription, actives raise or lower the signal. In a few lines:
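HepG2 cells transiently transfected with multiplexed cis-element reporter units read endogenous transcription factor activity. After 24 h compound exposure, reporter mRNA was quantified by RT-PCR, fluorescent labelling, HpaI digestion and capillary electrophoresis; bidirectional fitting versus DMSO baseline.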

A short description of test [3]: ATG_GRE_CIS: Attagene CIS-FACTORIAL HepG2 Assay for human Glucocorticoid Response Elements (GRE) (AID 2282947). The note with it: HepG2 GRE cis-reporter, Attagene multiplex mRNA; actives raise or lower the signal. In a few lines: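 Multiplexed cis-reporter mRNA induction, HepG2, 24 h post-dose. RT-PCR, FAM-labelled, HpaI-digested amplicons by CE. Bidirectional fit vs DMSO.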

Test [4] is described as follows: ATG_ISRE_CIS: Attagene CIS-FACTORIAL HepG2 Assay for human Interferon Regulatory Factor 1 (IRF1) binding to an Interferon-Stimulated Response Element (ISRE) (AID 2282948). The note with it: HepG2 ISRE cis-reporter (Attagene), mRNA transcription readout; actives raise or lower the signal. In a few lines: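 Endogenous transcription factor activity read as reporter transcript abundance via RT-PCR and capillary electrophoresis. HepG2 cells transiently transfected, 24 h chemical exposure. Gain or loss fitted against DMSO baseline.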

A short description of test [5]: ATG_M_32_CIS: Attagene CIS-FACTORIAL HepG2 Assay for M32 Transcription Factor (Internal Marker) (AID 2282949).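 Note: background control marker of the multiplexed CIS panel rather than a real target.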 The following applies: HepG2 Attagene cis-factorial M32 reporter, mRNA; actives raise or lower the signal. In outline:
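Using DMSO as baseline, bidirectional curve fits were applied to reporter mRNA signals. These came from transiently transfected HepG2 cells exposed for 24 h, with RNA analysed by RT-PCR, FAM primer extension, HpaI digestion and CE.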

For test [6], the target named is Hypoxia-inducible factor 1-alpha (Homo sapiens) (UniProt Q16665). Kind of test: ATG_HIF1a_CIS: Attagene CIS-FACTORIAL HepG2 Assay for human Hypoxia Inducible Factor 1 (HIF1A) (AID 2282951). The note with it: HepG2 Attagene cis-factorial HIF1a reporter transcription; actives raise or lower the signal. In a few lines: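 Endogenous-TF cis reporter readout, human HepG2 cells, 24 h incubation; mRNA detected via RT-PCR and capillary electrophoresis fluorescence; DMSO-normalised bidirectional fitting.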
Chain of Hypoxia-inducible factor 1-alpha (Homo sapiens) (Q16665 whole entry, looked up): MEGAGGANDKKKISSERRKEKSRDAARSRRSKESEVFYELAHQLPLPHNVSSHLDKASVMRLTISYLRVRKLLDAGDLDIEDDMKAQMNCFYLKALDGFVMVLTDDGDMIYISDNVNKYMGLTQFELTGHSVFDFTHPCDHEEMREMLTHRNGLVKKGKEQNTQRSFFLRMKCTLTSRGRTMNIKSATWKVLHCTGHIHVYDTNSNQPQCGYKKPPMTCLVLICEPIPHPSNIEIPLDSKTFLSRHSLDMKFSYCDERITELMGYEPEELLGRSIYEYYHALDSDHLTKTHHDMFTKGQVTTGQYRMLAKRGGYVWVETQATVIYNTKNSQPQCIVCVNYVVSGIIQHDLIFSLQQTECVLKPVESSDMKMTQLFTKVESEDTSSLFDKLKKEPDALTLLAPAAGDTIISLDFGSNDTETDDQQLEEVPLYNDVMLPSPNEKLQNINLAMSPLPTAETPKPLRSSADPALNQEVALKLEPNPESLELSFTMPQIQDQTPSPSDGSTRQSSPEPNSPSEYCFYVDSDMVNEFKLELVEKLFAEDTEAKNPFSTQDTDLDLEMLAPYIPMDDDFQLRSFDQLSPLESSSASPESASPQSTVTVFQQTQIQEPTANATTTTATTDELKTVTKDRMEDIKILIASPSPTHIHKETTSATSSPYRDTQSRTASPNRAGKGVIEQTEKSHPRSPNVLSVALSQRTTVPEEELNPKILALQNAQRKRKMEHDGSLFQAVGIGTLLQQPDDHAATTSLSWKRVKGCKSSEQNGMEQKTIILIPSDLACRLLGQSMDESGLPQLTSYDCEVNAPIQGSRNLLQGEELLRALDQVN

In test [7] the target is Hepatocyte nuclear factor 6 (Homo sapiens) (UniProt Q9UBC0). Put plainly: ATG_HNF6_CIS: Attagene CIS-FACTORIAL HepG2 Assay for human Hepatocyte Nuclear Factor 6 (HNF6) (AID 2282952). The note with it: HepG2 Attagene cis-factorial HNF6 reporter transcription; actives raise or lower the signal. In outline: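 Using cis-element reporters in HepG2 liver cells, the assay tracks endogenous factor-driven transcription 24 h post-dosing. Signal comes from 6-FAM-labelled, HpaI-digested RT-PCR fragments, with gain or loss scored against DMSO.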
Chain of Hepatocyte nuclear factor 6 (Homo sapiens) (Q9UBC0 whole entry, looked up, the tested form may be a part): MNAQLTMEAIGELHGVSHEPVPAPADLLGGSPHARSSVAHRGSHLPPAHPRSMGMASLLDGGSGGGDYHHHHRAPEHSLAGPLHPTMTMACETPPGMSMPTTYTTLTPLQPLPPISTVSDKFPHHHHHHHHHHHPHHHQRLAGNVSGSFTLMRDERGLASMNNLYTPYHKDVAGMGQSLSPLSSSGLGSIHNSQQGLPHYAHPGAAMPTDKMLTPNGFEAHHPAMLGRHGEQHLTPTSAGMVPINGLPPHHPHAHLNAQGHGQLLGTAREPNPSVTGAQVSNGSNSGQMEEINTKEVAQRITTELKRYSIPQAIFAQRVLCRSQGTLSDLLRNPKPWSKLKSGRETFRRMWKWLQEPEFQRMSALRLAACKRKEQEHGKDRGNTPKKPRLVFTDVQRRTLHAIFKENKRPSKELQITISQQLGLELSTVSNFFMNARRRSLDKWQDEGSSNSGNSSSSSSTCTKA

For test [8], the target named is Heat shock factor protein 1 (Homo sapiens) (UniProt Q00613). Put plainly: ATG_HSE_CIS: Attagene CIS-FACTORIAL HepG2 Assay for human Heat Shock Transcription Factor 1 (HSE) (AID 2282953). The note with it: HepG2 HSE cis-reporter, Attagene RNA transcription; actives raise or lower the signal. In outline:
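After a 24 h incubation with test chemical, transfected HepG2 cells were harvested for RNA; reporter transcripts were measured by RT-PCR and capillary electrophoresis. Values reflect gain or loss of signal relative to DMSO.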

Test [9] is described as follows: ATG_MRE_CIS: Attagene CIS-FACTORIAL HepG2 Assay for human Metal Responsive Element (MRE) (AID 2282954). The note with it: HepG2 MRE cis-reporter transcription, Attagene multiplex; actives raise or lower the signal. In a few lines: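 Multiplexed cis-reporter assay in human HepG2 liver cells, 24 h incubation with test chemical. Reporter transcripts measured by RT-PCR and capillary electrophoresis; values from bidirectional curve fitting versus DMSO.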

Test [10] is described as follows: ATG_PBREM_CIS: Attagene CIS-FACTORIAL HepG2 Assay for human Phenobarbital-responsive Enhancer Module (PBREM) (AID 2282955). The note with it: HepG2 PBREM cis-reporter, Attagene multiplexed transcription; actives raise or lower the signal. In a few lines: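 Readout: reporter mRNA, fluorescent RT-PCR fragments separated by capillary electrophoresis. System: HepG2 transiently transfected with cis-regulated reporter units. Exposure: 24 h. Analysis: bidirectional, DMSO baseline.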

The target of test [11] is Paired box protein Pax-6 (Homo sapiens) (UniProt P26367). Put plainly: ATG_Pax6_CIS: Attagene CIS-FACTORIAL HepG2 Assay for human Paired Box 6 (PAX6) (AID 2282956). The following applies: HepG2 CIS-FACTORIAL PAX6 reporter transcription, RNA readout; actives raise or lower the signal. In outline: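 Read-out is reporter transcript level, measured by RT-PCR with fluorescent primer extension and capillary electrophoresis after 24 h dosing of transfected HepG2 cells. Activity in either direction fitted relative to DMSO control.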
Chain of Paired box protein Pax-6 (Homo sapiens) (P26367 whole entry, looked up): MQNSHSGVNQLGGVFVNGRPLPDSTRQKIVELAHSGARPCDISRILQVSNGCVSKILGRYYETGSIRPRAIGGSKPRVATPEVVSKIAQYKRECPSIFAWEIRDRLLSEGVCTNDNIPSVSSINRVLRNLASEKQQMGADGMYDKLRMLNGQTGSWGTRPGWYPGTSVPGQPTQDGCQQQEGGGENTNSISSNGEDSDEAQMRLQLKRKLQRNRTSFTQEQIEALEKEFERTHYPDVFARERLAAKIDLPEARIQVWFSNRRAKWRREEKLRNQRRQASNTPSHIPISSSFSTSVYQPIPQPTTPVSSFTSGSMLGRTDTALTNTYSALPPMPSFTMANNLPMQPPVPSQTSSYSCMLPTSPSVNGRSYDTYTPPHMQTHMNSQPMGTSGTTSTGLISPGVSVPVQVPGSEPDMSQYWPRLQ

Test [12] is described as follows: ATG_PXRE_CIS: Attagene CIS-FACTORIAL HepG2 Assay for human Pregnane X Receptor Element (PXRE) (AID 2282957). The note with it: HepG2 Attagene CIS-FACTORIAL PXRE reporter, mRNA; actives raise or lower the signal. In outline: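 Using HepG2 transfected with multiple reporter transcription units, endogenous factor-driven transcription was scored as reporter mRNA after 24 h exposure.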

Test [13] can be described thus: ATG_PPRE_CIS: Attagene CIS-FACTORIAL HepG2 Assay for human Peroxisome Proliferator-activated Response Element (PPRE) (AID 2282958). The following applies: HepG2 PPRE cis-element reporter, Attagene transcription factor profiling; actives raise or lower the signal. In a few lines:
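After human HepG2 hepatoma cells were transiently transfected with cis-promoter reporter constructs, they were exposed to test chemicals for 24 hours. Reporter RNA was then reverse-transcribed, PCR-amplified, FAM-labeled, HpaI-digested and quantified by capillary electrophoresis.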

A short description of test [14]: ATG_RORE_CIS: Attagene CIS-FACTORIAL HepG2 Assay for human RAR-related Orphan Receptor Element (RORE) (AID 2282959). The following applies: HepG2 Attagene cis-factorial RORE reporter, mRNA; actives raise or lower the signal. In a few lines:
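Measured here: transcript induction of a cis-regulated reporter in HepG2 cells transiently transfected via FuGene 6. After 24 h, RNA was processed by RT-PCR and fluorescent capillary electrophoresis; DMSO defined baseline activity.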

The nature of test [15]: ATG_Sox_CIS: Attagene CIS-FACTORIAL HepG2 Assay for human SRY-box transcription factor (SOX) (AID 2282960). The note with it: HepG2 Attagene cis-factorial SOX reporter, mRNA; actives raise or lower the signal. In a few lines:
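Using transiently transfected HepG2 cells, reporter transcription driven by cis elements was assessed 24 h after dosing. Signal was fluorescence of capillary-separated RT-PCR products, with DMSO defining baseline activity.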

Test [16] concerns the target Transcription factor Sp1 (Homo sapiens) (UniProt P08047). Kind of test: ATG_Sp1_CIS: Attagene CIS-FACTORIAL HepG2 Assay for human Specificity Protein 1 (Sp1) (AID 2282961). The note with it: HepG2 Sp1 cis-reporter transcription, actives raise or lower the signal. In outline: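 After transient transfection of HepG2 cells with cis-promoter reporter units and 24 h chemical treatment, reporter transcripts were quantified by RT-PCR and capillary electrophoresis fluorescence. Gain- and loss-of-signal fitted against DMSO.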

Test [17] is described as follows: ATG_SREBP_CIS: Attagene CIS-FACTORIAL HepG2 Assay for human Sterol Regulatory Element Binding (SREBP) (AID 2282962). The note with it: HepG2 Attagene cis-factorial SREBP reporter, mRNA; actives raise or lower the signal. In outline: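 Endogenous SREBP activity read as cis-element-driven reporter transcript in transiently transfected HepG2, 24 h post-dosing; quantified via RT-PCR plus capillary electrophoresis of fluorescent fragments. Gain or loss of signal fitted relative to DMSO baseline.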

Test [18] deals with Signal transducer and activator of transcription 3 (Homo sapiens) (UniProt P40763). Kind of test: ATG_STAT3_CIS: Attagene CIS-FACTORIAL HepG2 Assay for human Signal Transducer and Activator of Transcription 3 (STAT3) (AID 2282963). The note with it: HepG2, Attagene cis-factorial STAT3 reporter transcription; actives raise or lower the signal. In outline: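 Cis-factorial format: endogenous transcription factors in HepG2 drive transfected reporter units. After 24 h treatment, reporter RNA was reverse-transcribed, amplified, FAM-labelled and HpaI-digested before CE analysis; activity scored in both directions against DMSO.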
Chain of Signal transducer and activator of transcription 3 (Homo sapiens) (P40763 whole entry, looked up): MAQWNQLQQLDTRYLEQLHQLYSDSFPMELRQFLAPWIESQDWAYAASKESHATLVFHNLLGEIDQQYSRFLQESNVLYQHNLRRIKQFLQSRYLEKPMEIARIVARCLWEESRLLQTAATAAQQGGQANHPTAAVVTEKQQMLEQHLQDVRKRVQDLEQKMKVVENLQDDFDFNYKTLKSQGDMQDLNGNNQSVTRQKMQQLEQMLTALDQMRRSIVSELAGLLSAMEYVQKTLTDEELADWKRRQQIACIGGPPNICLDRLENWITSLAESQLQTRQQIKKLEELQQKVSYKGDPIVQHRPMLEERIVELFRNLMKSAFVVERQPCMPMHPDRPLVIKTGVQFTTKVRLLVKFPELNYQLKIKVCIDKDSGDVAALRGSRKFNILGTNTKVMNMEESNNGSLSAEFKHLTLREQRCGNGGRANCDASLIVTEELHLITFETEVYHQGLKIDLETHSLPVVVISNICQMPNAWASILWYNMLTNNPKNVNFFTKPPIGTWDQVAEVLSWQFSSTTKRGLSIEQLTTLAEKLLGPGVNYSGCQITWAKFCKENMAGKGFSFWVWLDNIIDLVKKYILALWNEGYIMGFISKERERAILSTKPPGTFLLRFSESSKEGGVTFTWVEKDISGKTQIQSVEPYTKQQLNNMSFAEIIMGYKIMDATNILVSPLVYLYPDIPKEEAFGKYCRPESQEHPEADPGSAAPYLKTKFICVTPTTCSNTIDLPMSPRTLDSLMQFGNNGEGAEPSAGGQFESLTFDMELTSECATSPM

Test [19] is described as follows: ATG_TA_CIS: Attagene CIS-FACTORIAL HepG2 Assay for human TA Basal Promoter (AID 2282964). The following applies: HepG2 Attagene CIS-factorial TA basal promoter reporter; actives raise or lower the signal. In a few lines: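 Multiplexed mRNA reporter assay, HepG2, 24 h. Reporter cDNA amplified, 6-FAM primer-extended, HpaI-cut, CE-sized; DMSO = negative control and baseline.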

Test [20] is described as follows: ATG_M_06_CIS: Attagene CIS-FACTORIAL HepG2 Assay for M06 Transcription Factor (Internal Marker) (AID 2282950). The following applies: HepG2 Attagene CIS-FACTORIAL M06 internal marker reporter; actives raise or lower the signal. In outline: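 Fluorescence-labelled RT-PCR products from cis-promoter reporter units, cut with HpaI and resolved by capillary electrophoresis, give the signal. Cells are human HepG2, dosed for 24 h. Serves as background control, fitted relative to DMSO.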

This passage reports outcome and AC50 results from PubChem BioAssay (EPA / NIEHS).

Several values for one entry are separate records, joined by “and”; a condition that tells them apart may be missing. Equal entries are not always repeated. Some structures have more than one record in an assay (separate samples or runs), and their calls can disagree. Activity calls are given as the source filed them. Rule for the calls: active = hit-call score of the fitted dose curve at least 0.9, where 1 is the maximum; inactive = score below 0.9.

Chain of Transcription factor Sp1 (Homo sapiens) (P08047 whole entry, looked up): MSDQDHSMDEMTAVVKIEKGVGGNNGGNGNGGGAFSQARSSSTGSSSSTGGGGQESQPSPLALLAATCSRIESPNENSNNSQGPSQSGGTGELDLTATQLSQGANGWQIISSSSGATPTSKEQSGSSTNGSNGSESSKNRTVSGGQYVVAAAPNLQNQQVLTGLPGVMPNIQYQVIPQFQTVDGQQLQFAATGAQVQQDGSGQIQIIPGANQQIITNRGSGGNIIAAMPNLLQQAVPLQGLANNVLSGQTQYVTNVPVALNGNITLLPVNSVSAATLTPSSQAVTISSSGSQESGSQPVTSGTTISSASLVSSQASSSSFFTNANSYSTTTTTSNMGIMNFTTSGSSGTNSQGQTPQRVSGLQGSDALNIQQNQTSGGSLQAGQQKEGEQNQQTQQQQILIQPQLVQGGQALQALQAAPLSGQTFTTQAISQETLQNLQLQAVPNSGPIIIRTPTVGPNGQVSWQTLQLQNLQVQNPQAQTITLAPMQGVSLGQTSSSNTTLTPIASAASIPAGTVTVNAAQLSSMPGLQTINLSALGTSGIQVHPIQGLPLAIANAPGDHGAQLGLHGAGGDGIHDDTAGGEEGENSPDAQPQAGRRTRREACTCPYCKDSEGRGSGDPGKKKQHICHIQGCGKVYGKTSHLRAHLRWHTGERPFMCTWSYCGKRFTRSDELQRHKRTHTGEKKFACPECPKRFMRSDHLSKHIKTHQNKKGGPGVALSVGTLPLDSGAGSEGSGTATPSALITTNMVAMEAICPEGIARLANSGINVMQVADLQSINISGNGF
Chain of Bile acid receptor (Homo sapiens) (Q96RI1 whole entry, looked up): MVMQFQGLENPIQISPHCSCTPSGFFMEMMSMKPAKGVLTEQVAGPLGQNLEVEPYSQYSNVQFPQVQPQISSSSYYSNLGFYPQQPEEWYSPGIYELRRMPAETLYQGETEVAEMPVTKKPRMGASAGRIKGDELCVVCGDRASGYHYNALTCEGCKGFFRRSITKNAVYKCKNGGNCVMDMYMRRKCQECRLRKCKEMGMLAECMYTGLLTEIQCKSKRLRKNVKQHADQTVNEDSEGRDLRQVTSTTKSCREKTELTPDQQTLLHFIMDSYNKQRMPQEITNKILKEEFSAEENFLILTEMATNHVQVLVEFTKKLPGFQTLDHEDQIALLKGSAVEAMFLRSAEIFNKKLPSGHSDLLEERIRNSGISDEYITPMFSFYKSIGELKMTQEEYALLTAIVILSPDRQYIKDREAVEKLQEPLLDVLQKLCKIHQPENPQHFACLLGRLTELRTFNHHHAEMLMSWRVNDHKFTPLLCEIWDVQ
Chain of Heat shock factor protein 1 (Homo sapiens) (Q00613 whole entry, looked up): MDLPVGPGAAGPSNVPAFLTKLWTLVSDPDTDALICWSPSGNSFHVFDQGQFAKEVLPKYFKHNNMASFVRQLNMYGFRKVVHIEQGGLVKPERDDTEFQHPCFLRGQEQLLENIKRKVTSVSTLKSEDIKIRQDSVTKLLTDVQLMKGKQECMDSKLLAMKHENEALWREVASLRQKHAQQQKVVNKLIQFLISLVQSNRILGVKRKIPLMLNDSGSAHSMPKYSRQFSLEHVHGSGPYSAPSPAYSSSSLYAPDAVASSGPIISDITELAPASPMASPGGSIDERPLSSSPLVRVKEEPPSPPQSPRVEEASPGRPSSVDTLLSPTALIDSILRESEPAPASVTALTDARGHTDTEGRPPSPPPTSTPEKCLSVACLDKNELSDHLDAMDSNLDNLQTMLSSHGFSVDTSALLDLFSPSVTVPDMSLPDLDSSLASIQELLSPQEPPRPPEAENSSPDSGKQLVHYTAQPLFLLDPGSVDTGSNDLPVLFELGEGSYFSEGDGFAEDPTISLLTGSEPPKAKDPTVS

For `COC(=O)c1ccccc1CS(=O)(=O)NC(=O)Nc1nc(OC)cc(OC)n1`, the molecule was called inactive in test [1], in test [2], in test [3], in test [4], in [5] and in [6]. The call in [7], in test [8], in [9], in test [10], in test [11] and in test [12] was inactive. Further, the outcome in test [13], in test [14], in [15], in [16], in test [17] and in [18] was inactive. In addition, in [19], the outcome was inactive. Besides, the AC50 in [12] is 33.9 µM (active).
With `ClC1C(Cl)C(Cl)C(Cl)C(Cl)C1Cl` (centres undefined), the result in [1], in test [2], in test [4], in test [5], in [20] and in test [6] was inactive. In addition, the call in [7], in test [8], in test [9], in [11], in [13] and in [15] was inactive. Moreover, the molecule was called inactive in [16] and in test [17]. In addition, the AC50 in [4] is 161 µM (active) and 58.2 µM (active); in test [9], 17.1 µM (active) and 100 µM (active) and 33.7 µM (active); in test [12], 2.93 µM (active) [middle of 4 runs]; in [16], 100 µM (active) and 70.3 µM (active); in [17] it was 67.6 µM (active).
Regarding `N#Cc1c(Cl)c(Cl)c(Cl)c(C#N)c1Cl`, the call in test [1], in test [2], in test [3], in test [4], in test [5] and in test [6] was inactive. Also, the result in test [7], in [8], in test [9], in test [10], in test [11] and in [13] was inactive. In addition, the result in test [14], in [15], in test [16] and in [17] was inactive. Besides, the AC50 in test [12] was 0.121 µM (active).
For `CN1CSC(=S)N(C)C1`, the molecule was classed as inactive in [1], in [2], in [3], in [4], in test [5] and in test [6]. In addition, the result in test [7], in [8], in [10], in test [11], in [12] and in test [14] was inactive. Moreover, the molecule was classed as inactive in [15] and in test [17]. Besides, the AC50 in test [9] was 50 µM (active); in [13], 10.3 µM (active); in test [16], 50 µM (active).
Consider `CCC(C)(C)C(=O)OC1=C(c2ccc(Cl)cc2Cl)C(=O)OC12CCCCC2`, for which the result in test [1], in [2], in [3], in [4], in [5] and in test [20] was inactive. The outcome in test [6], in test [7], in test [8], in test [9], in test [10] and in test [11] was inactive. Further, the molecule was called inactive in test [12], in test [13], in test [14], in test [15], in test [16] and in [17].
`CCC(C)(NC(=O)c1cc(Cl)c(C)c(Cl)c1)C(=O)CCl` (centres undefined): the call in [1], in [2], in [3], in [4], in test [5] and in test [20] was inactive. Besides, the result in test [6], in test [7], in test [8], in test [9], in [10] and in test [11] was inactive. Further, the result in [13], in [14], in [15], in test [16] and in test [17] was inactive. Besides, the AC50 in test [12] is 1.58 µM (active).

As a reminder, the AC50 is the midpoint of the concentration-response curve, whichever way the signal moves.
